The supplement of paper PMC10849652
The full data set covers some 7,900 targets. This sample favours those with a hit. About 0.6% of all pairs of compound and target were hits.

Legend:
Test in all cases: log2 fold change, soluble protein after heating vs DMSO (PISA); higher = thermal stabilisation; K562 cells, 10 uM, 30 min; active = over 0.2 and 3.5 SD of the protein, either way, in both replicates (recomputed)
saracatinib = compound: CN1CCN(CCOc2cc(OC3CCOCC3)c3c(Nc4c(Cl)ccc5c4OCO5)ncnc3c2)CC1 [saracatinib]
In short: (§1)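 K562 cells at 2×10^6 cells/mL were treated for 30 min with 10 μM compound, and aliquots were heated for 3 min over 48°C-58°C before pooling. Extraction used PBS with 0.5% NP-40 at 4°C, and soluble protein was the supernatant after 21,000xg for 90 min, measured by TMTpro 16plex LC-MS/MS with channel sums equalised. Thermal stability values, relative to control samples and from duplicates, are log2 fold changes.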

sotrastaurin = compound: CN1CCN(c2nc(C3=C(c4c[nH]c5ccccc45)C(=O)NC3=O)c3ccccc3n2)CC1 [sotrastaurin]
In short: as §1

alvocidib = compound: CN1CC[C@H](c2c(O)cc(O)c3c(=O)cc(-c4ccccc4Cl)oc23)[C@H](O)C1 [alvocidib]
In short: as §1

Tubastatin A = compound: CN1CCc2c(c3ccccc3n2Cc2ccc(C(=O)NO)cc2)C1 [Tubastatin A]
In short: as §1

[1] = compound: CNC(=O)C1=CC=CC=C1NC2=NC(=NC=C2Cl)NC3=C(C=C(C=C3)N4CCOCC4)OC
In short: as §1

defactinib = compound: CNC(=O)c1ccc(Nc2ncc(C(F)(F)F)c(NCc3nccnc3N(C)S(C)(=O)=O)n2)cc1 [defactinib]
In short: as §1

rucaparib = compound: CNCc1ccc(-c2[nH]c3cc(F)cc4c3c2CCNC4=O)cc1 [rucaparib]
In short: as §1

[2] = compound: CNc1nc(-c2ccc3c(N)n[nH]c3c2)cc(N2C[C@@H](C(=O)NC3CCCCC3)CC[C@H]2C)n1
In short: as §1

encorafenib = compound: COC(=O)N[C@@H](C)CNc1nccc(-c2cn(C(C)C)nc2-c2cc(Cl)cc(NS(C)(=O)=O)c2F)n1 [encorafenib]
In short: as §1

[3] = compound: COC(=O)[C@H](CCSC)NC(=O)C1=C(C=C(C=C1)NC[C@H](CS)N)C2=CC=CC=C2
In short: as §1

[4] = compound: COC1=CC=C(C=C1)CN2C=CC3=C2C=C(C=C3)C(=O)NO
In short: as §1

filanesib = compound: CON(C)C(=O)N1N=C(c2cc(F)ccc2F)S[C@@]1(CCCN)c1ccccc1 [filanesib]
In short: as §1

zotarolimus = compound: CO[C@H]1C[C@@H]2CC[C@@H](C)[C@@](O)(O2)C(=O)C(=O)N2CCCC[C@H]2C(=O)O[C@H]([C@H](C)C[C@@H]2CC[C@H](n3cnnn3)[C@H](OC)C2)CC(=O)[C@H](C)/C=C(\C)[C@@H](O)[C@@H](OC)C(=O)[C@H](C)C[C@H](C)/C=C/C=C/C=C/1C [zotarolimus]
In short: as §1

idasanutlin = compound: COc1cc(C(=O)O)ccc1NC(=O)[C@@H]1N[C@@H](CC(C)(C)C)[C@](C#N)(c2ccc(Cl)cc2F)[C@H]1c1cccc(Cl)c1F [idasanutlin]
In short: as §1

alisertib = compound: COc1cc(Nc2ncc3c(n2)-c2ccc(Cl)cc2C(c2c(F)cccc2OC)=NC3)ccc1C(=O)O [alisertib]
In short: as §1

[5] = compound: COc1cc2nc(-c3cc(F)ccc3O)nc(N[C@@H]3CNC[C@H]3C(C)(C)O)c2cc1OC
In short: as §1

gefitinib = compound: COc1cc2ncnc(Nc3ccc(F)c(Cl)c3)c2cc1OCCCN1CCOCC1 [gefitinib]
In short: as §1

[6] = compound: COc1cccc2cc(-c3nc([C@H]4CC[C@H](C(=O)O)CC4)n4ncnc(N)c34)[nH]c12
In short: as §1

lapatinib = compound: CS(=O)(=O)CCNCc1ccc(-c2ccc3ncnc(Nc4ccc(OCc5cccc(F)c5)c(Cl)c4)c3c2)o1 [lapatinib]
In short: as §1

pictilisib = compound: CS(=O)(=O)N1CCN(Cc2cc3nc(-c4cccc5[nH]ncc45)nc(N4CCOCC4)c3s2)CC1 [pictilisib]
In short: as §1

Measured: log2 fold change

LTV1 (UniProt Q96GA3)
inactive: saracatinib -0.09 | sotrastaurin -0.037 | alvocidib 0.151 | Tubastatin A 0.16 | [1] 0.083 | defactinib 0.145 | rucaparib 0.074 | [2] 0.081 | encorafenib 0.109 | [3] -0.061 | [4] -0.019 | filanesib 0.17 | zotarolimus 0.067 | idasanutlin 0.133 | alisertib -0.06 | [5] 0.022 | gefitinib -0.097 | [6] -0.095 | lapatinib 0.05 | pictilisib 0

MAPKAPK2 (UniProt P49137)
Chain of UniProt P49137 (P49137 whole entry, looked up): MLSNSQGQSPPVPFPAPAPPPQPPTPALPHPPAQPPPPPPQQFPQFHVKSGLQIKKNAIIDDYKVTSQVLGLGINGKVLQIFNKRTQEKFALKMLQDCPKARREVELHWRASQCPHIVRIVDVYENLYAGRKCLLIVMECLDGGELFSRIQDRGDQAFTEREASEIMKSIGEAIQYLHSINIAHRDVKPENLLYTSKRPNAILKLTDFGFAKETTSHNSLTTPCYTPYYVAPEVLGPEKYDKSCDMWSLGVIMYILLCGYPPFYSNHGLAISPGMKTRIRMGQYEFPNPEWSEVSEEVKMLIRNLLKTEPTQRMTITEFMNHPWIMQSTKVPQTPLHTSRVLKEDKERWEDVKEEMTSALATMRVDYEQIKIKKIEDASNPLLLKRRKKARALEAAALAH
inactive: saracatinib 0.077 | sotrastaurin -0.035 | alvocidib 0 | Tubastatin A -0.006 | [1] -0.01 | defactinib -0.013 | rucaparib 0 | [2] -0.022 | encorafenib 0.139 | [3] 0.023 | [4] 0.066 | filanesib -0.06 | zotarolimus -0.012 | idasanutlin -0.054 | alisertib -0.03 | [5] 0.118 | gefitinib 0.11 | [6] 0.01 | lapatinib -0.025 | pictilisib 0.023

LEMD2 (UniProt Q8NC56)
inactive: saracatinib -0.048 | sotrastaurin 0.004 | alvocidib 0.061 | Tubastatin A 0.014 | [1] -0.058 | defactinib -0.126 | rucaparib 0.11 | [2] 0.041 | encorafenib 0.023 | [3] 0.013 | [4] -0.051 | filanesib -0.211 | zotarolimus 0 | idasanutlin -0.008 | alisertib 0.044 | [5] -0.271 | gefitinib 0.061 | [6] 0.047 | lapatinib 0.133 | pictilisib -0.007

LMNB2 (UniProt Q03252)
inactive: saracatinib -0.031 | sotrastaurin -0.127 | alvocidib -0.02 | Tubastatin A 0.02 | [1] 0.027 | defactinib -0.201 | rucaparib -0.085 | [2] -0.073 | encorafenib -0.009 | [3] 0.049 | [4] -0.023 | filanesib 0.1 | zotarolimus -0.064 | idasanutlin 0.099 | alisertib 0.004 | [5] -0.005 | gefitinib -0.001 | [6] 0.069 | lapatinib 0.059 | pictilisib 0.03

LDAH isoform 2 (UniProt Q9H6V9)
Chain of UniProt Q9H6V9 (Q9H6V9 whole entry, looked up): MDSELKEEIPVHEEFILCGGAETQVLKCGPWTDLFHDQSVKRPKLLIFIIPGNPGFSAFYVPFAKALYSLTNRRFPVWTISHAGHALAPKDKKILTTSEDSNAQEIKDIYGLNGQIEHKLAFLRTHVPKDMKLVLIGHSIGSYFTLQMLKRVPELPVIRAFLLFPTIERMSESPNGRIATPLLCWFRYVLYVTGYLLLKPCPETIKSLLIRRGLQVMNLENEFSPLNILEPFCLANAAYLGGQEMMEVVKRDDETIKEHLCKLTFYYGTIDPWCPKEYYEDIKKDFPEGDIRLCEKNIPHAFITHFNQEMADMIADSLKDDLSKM
inactive: saracatinib 0.092 | sotrastaurin 0.035 | alvocidib -0.139 | Tubastatin A -0.03 | [1] -0.001 | defactinib -0.09 | rucaparib -0.004 | [2] -0.043 | encorafenib 0.04 | [3] -0.063 | [4] 0.06 | filanesib -0.137 | zotarolimus 0.057 | idasanutlin -0.185 | alisertib -0.041 | gefitinib 0.004 | [6] 0.032 | lapatinib -0.005 | pictilisib 0.075
active: [5] -0.517

LARP4B (UniProt Q92615)
inactive: saracatinib -0.009 | sotrastaurin -0.083 | alvocidib 0.004 | Tubastatin A -0.033 | [1] -0.025 | defactinib -0.037 | rucaparib 0.273 | [2] 0.02 | encorafenib 0.094 | [3] 0.032 | [4] 0.035 | filanesib 0.056 | zotarolimus 0.004 | idasanutlin 0.053 | alisertib -0.054 | [5] -0.108 | gefitinib 0.011 | [6] -0.06 | lapatinib 0.081 | pictilisib -0.009

IGF2R (UniProt P11717)
Chain of UniProt P11717 (P11717 whole entry, looked up): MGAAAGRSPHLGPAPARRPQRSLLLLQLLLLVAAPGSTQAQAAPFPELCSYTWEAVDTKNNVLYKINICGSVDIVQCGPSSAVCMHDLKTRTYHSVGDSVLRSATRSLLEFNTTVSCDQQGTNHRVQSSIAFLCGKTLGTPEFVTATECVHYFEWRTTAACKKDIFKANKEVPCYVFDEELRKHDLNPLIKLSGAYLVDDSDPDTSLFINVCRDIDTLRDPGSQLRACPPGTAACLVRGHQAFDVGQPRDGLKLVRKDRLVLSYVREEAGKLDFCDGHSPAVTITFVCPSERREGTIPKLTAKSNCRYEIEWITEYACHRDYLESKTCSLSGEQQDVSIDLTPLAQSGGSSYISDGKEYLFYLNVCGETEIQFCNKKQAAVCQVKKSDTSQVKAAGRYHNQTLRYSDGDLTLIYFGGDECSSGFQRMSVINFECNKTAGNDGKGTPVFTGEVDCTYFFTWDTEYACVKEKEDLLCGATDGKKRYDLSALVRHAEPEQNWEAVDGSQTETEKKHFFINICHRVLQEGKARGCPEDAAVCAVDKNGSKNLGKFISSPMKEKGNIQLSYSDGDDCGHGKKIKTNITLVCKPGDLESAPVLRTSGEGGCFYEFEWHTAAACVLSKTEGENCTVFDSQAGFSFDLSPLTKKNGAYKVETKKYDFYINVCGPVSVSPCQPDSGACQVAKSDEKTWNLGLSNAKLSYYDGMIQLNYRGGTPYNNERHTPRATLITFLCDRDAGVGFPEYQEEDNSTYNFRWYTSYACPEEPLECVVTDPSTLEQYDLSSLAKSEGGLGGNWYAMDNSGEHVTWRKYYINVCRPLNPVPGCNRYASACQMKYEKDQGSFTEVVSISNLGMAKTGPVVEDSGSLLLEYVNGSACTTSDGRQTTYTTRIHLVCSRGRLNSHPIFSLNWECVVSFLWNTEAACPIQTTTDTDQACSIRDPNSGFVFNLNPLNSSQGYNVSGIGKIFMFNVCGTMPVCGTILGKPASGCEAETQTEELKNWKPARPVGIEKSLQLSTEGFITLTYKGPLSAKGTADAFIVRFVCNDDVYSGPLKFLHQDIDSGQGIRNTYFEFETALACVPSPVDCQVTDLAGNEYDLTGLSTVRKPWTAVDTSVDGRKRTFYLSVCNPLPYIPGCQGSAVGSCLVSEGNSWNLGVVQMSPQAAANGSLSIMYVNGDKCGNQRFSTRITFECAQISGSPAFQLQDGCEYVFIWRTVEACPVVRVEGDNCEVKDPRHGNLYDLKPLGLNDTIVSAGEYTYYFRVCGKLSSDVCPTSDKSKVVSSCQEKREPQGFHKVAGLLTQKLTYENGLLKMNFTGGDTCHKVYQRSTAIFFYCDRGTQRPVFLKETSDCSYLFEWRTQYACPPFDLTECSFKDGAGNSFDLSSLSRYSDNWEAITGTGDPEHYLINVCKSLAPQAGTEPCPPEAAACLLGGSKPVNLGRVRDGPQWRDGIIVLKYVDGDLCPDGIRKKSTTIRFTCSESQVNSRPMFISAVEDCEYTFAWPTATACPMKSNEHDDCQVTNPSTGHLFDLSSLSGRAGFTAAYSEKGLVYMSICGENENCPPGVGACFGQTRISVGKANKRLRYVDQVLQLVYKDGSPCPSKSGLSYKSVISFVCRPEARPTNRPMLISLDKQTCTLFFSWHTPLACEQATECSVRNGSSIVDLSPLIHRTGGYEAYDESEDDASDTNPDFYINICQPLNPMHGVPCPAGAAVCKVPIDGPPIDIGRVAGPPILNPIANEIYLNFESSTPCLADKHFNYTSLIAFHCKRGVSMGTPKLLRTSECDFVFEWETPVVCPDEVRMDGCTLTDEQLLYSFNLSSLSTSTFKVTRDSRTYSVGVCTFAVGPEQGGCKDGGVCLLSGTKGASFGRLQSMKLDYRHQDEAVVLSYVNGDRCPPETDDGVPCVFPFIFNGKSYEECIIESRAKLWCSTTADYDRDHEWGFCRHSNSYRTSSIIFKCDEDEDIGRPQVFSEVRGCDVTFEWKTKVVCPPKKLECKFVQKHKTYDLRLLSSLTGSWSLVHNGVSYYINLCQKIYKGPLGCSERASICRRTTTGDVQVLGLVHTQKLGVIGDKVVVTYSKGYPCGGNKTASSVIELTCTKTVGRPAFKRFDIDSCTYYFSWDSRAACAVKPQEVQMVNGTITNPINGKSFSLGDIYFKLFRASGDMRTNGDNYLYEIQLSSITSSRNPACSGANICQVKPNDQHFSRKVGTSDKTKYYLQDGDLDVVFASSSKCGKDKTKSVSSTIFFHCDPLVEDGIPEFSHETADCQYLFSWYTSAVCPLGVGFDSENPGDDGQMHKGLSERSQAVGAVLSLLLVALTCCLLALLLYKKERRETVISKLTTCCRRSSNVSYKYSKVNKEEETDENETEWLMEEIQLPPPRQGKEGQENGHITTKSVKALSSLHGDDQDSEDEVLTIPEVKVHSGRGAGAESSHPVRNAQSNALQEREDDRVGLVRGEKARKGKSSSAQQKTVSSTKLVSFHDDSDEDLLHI
inactive: saracatinib -0.015 | sotrastaurin 0.004 | alvocidib -0.008 | Tubastatin A -0.004 | [1] 0.061 | defactinib -0.01 | rucaparib -0.027 | [2] -0.008 | encorafenib 0.045 | [3] 0.005 | [4] 0.041 | filanesib 0.007 | zotarolimus -0.014 | idasanutlin -0.012 | alisertib -0.058 | [5] -0.065 | gefitinib -0.003 | [6] 0 | lapatinib 0.015 | pictilisib 0.002

LIMA1 isoform 4 (UniProt Q9UHB6)
inactive: saracatinib 0.046 | sotrastaurin -0.109 | alvocidib 0.111 | Tubastatin A 0.014 | [1] -0.033 | defactinib -0.015 | rucaparib 0.074 | [2] -0.089 | encorafenib 0.017 | [3] 0.01 | [4] -0.044 | filanesib 0.178 | zotarolimus 0.021 | idasanutlin 0.008 | alisertib -0.028 | [5] 0.171 | gefitinib 0.077 | [6] 0.11 | lapatinib -0.126 | pictilisib -0.1

MARCKS (UniProt P29966)
Chain of UniProt P29966 (P29966 whole entry, looked up): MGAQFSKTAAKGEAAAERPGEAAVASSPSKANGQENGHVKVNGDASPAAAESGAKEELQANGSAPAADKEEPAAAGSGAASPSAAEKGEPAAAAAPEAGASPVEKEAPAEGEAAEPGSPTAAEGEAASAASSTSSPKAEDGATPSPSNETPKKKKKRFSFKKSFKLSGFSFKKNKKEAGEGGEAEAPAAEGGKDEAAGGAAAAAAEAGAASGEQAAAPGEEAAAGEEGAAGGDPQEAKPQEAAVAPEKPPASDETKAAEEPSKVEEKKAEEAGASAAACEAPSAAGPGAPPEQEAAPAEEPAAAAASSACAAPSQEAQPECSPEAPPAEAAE
inactive: saracatinib 0.019 | sotrastaurin 0.077 | alvocidib -0.016 | Tubastatin A 0.039 | [1] 0.005 | defactinib 0.009 | rucaparib -0.02 | [2] -0.02 | encorafenib -0.014 | [3] 0.002 | [4] 0.108 | filanesib 0.004 | zotarolimus 0.001 | idasanutlin 0.062 | alisertib 0.006 | [5] -0.016 | gefitinib -0.003 | [6] 0.069 | lapatinib 0.019 | pictilisib -0.225

LRRFIP1 (UniProt Q32MZ4)
inactive: saracatinib 0.017 | sotrastaurin 0.047 | alvocidib 0.014 | Tubastatin A -0.005 | [1] -0.009 | defactinib -0.01 | rucaparib -0.01 | [2] -0.034 | encorafenib -0.019 | [3] 0.022 | [4] -0.014 | filanesib 0.022 | zotarolimus -0.034 | idasanutlin 0.019 | alisertib -0.031 | [5] 0.023 | gefitinib -0.007 | [6] 0.025 | lapatinib -0.012 | pictilisib -0.027

LYN (UniProt P07948)
Chain of UniProt P07948 (P07948 whole entry, looked up): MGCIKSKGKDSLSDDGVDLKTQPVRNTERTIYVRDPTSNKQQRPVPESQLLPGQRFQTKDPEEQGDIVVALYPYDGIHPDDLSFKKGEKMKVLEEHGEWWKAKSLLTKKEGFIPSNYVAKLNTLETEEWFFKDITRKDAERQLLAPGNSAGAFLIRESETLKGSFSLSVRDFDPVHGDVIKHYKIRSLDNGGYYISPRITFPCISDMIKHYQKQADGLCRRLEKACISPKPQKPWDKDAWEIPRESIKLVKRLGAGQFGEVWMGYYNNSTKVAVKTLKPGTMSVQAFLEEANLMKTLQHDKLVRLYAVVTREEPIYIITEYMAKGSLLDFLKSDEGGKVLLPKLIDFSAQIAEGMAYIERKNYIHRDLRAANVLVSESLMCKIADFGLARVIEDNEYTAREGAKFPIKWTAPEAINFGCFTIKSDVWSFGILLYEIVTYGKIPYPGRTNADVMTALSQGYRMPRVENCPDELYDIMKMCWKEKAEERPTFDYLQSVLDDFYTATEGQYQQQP
inactive: saracatinib -0.198 | sotrastaurin -0.08 | alvocidib 0 | Tubastatin A 0.026 | [1] -0.287 | defactinib -0.174 | rucaparib 0.13 | [2] -0.022 | encorafenib 0.009 | [3] 0.038 | [4] -0.074 | filanesib 0.021 | zotarolimus 0.07 | idasanutlin -0.01 | alisertib 0.002 | [5] 0.259 | gefitinib -0.036 | [6] 0.081 | lapatinib 0.011 | pictilisib 0.112

IPO7 (UniProt O95373)
Chain of UniProt O95373 (O95373 whole entry, looked up): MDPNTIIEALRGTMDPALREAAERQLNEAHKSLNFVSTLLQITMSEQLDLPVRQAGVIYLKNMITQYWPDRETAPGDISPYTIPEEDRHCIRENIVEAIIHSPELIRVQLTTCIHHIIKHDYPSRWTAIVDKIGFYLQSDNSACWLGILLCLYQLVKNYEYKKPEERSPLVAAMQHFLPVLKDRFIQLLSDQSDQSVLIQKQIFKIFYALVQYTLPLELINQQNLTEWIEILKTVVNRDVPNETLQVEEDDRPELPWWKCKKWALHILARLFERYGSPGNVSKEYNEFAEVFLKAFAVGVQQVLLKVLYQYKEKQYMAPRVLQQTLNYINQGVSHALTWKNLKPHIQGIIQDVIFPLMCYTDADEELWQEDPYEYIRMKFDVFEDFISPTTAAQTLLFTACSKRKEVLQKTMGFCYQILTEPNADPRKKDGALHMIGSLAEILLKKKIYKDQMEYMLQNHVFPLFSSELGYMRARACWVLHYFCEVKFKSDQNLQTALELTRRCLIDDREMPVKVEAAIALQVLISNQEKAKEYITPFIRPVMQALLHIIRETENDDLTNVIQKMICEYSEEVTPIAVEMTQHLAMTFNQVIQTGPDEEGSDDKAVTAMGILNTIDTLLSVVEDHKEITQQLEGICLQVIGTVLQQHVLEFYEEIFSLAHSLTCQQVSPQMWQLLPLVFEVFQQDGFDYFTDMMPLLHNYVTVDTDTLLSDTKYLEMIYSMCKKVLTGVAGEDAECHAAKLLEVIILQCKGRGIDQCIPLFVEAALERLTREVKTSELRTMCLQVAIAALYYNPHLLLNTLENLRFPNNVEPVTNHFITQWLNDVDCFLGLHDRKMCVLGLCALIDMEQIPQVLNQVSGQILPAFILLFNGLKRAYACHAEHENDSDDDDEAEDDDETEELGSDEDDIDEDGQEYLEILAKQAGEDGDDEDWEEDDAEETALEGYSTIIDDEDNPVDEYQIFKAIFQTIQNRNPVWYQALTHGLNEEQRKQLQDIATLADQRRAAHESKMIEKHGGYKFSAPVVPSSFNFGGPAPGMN
inactive: saracatinib -0.004 | sotrastaurin -0.089 | alvocidib -0.146 | Tubastatin A 0.023 | [1] 0.01 | defactinib -0.163 | rucaparib -0.083 | [2] -0.012 | encorafenib 0.052 | [3] -0.015 | [4] 0.053 | filanesib -0.094 | zotarolimus 0.014 | idasanutlin -0.103 | alisertib -0.087 | [5] -0.111 | gefitinib 0 | [6] -0.014 | lapatinib -0.008 | pictilisib -0.006

MAIP1 (UniProt Q8WWC4)
inactive: saracatinib 0.03 | sotrastaurin 0.06 | alvocidib -0.058 | Tubastatin A 0.028 | [1] 0.002 | defactinib -0.054 | rucaparib -0.039 | [2] -0.04 | encorafenib 0.048 | [3] 0.008 | [4] 0.054 | filanesib -0.12 | zotarolimus -0.025 | idasanutlin -0.033 | alisertib -0.047 | [5] -0.088 | gefitinib -0.002 | [6] 0.095 | lapatinib 0.036 | pictilisib 0.01

ILF3 isoform 7 (UniProt Q12906)
inactive: saracatinib 0.001 | sotrastaurin 0.087 | alvocidib 0.362 | Tubastatin A -0.044 | [1] 0.03 | rucaparib 0.202 | [2] -0.003 | encorafenib 0.032 | [3] 0 | [4] 0.022 | filanesib 0.213 | zotarolimus -0.047 | idasanutlin 0.095 | alisertib -0.061 | [5] 0.174 | gefitinib -0.022 | [6] -0.06 | lapatinib 0 | pictilisib 0.018
active: defactinib 0.554

INTS7 (UniProt Q9NVH2)
inactive: saracatinib 0.035 | alvocidib -0.095 | Tubastatin A 0 | defactinib -0.096 | rucaparib 0.019 | [2] -0.003 | encorafenib 0.036 | [3] -0.019 | [4] 0.05 | filanesib -0.022 | zotarolimus -0.007 | idasanutlin -0.052 | alisertib -0.029 | [5] 0.05 | gefitinib -0.052 | [6] -0.012 | lapatinib -0.015 | pictilisib 0.148
active: sotrastaurin -0.503 | [1] 0.529

IKZF1 (UniProt Q13422)
inactive: saracatinib 0.038 | sotrastaurin -0.133 | alvocidib -0.127 | Tubastatin A -0.018 | [1] -0.042 | defactinib -0.1 | rucaparib -0.026 | [2] -0.029 | encorafenib -0.052 | [3] -0.008 | [4] -0.045 | filanesib -0.136 | zotarolimus 0.004 | idasanutlin 0.037 | alisertib -0.019 | [5] 0.01 | gefitinib 0.128 | [6] 0.039 | lapatinib -0.041 | pictilisib 0.026
